Measurements taken from PubChem BioAssay (NCATS).
Records with an inconclusive call do not appear. Where a call stands in place of a potency, no number is given. Active and inactive are the calls of the source. Calls follow the shape of the dose curve; as a rule, active = well fitted inhibition curve with a large enough effect; inconclusive = small, poorly fitted or top-dose-only effect; inactive = flat fitted curve, though single readings scatter.

The compounds below were run against Voltage-gated inwardly rectifying potassium channel KCNH2 (Homo sapiens) (UniProt Q12809) (assay: qHTS Assay for Small Molecule Inhibitors of the Human hERG Channel Activity (AID 588834;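 also: lower thallium flux fluorescence means stronger hERG block; nearly all actives have a fitted effect of over 50% in size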)). Conditions: U2OS BacMam hERG, FluxOR thallium flux fluorescence; series mostly up to 46.1 µM.
Voltage-gated inwardly rectifying potassium channel KCNH2 (Homo sapiens), sequence (Q12809 whole entry, looked up): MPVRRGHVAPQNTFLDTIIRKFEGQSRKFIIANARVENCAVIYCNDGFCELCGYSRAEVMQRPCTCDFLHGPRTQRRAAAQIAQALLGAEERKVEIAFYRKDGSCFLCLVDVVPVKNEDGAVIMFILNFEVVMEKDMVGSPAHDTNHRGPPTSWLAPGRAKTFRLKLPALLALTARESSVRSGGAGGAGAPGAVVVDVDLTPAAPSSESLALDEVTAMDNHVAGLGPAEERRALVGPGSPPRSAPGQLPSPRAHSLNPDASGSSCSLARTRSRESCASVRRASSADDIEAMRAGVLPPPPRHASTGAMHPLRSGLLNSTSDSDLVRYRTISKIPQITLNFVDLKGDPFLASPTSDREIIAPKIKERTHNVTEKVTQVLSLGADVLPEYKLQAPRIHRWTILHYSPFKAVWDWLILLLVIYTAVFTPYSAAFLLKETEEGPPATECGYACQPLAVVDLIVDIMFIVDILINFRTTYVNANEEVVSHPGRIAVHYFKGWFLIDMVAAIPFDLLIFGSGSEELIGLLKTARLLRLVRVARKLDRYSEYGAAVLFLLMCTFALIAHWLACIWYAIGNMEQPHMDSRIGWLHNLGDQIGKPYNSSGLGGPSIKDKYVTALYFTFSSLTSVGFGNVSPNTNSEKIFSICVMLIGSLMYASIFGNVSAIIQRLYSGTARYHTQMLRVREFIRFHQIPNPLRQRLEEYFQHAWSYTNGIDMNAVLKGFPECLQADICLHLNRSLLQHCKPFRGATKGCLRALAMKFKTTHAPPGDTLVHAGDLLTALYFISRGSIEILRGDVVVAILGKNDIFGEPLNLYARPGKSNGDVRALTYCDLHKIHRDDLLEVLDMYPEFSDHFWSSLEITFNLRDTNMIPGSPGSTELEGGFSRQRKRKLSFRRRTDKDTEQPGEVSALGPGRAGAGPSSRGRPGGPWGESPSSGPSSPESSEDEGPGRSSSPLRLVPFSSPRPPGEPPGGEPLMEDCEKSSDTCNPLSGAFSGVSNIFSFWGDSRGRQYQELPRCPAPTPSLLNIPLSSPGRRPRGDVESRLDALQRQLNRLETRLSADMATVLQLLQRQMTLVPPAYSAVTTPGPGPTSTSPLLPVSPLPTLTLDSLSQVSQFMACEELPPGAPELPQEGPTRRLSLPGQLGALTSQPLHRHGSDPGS
How it was run: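 U2OS cells BacMam-transduced with hERG, 2000 cells/well, compound ~10 min at 37 °C before stimulation buffer. FluxOR thallium flux fluorescence read kinetically on FDSS; decrease indicates block; AC50 from Hill fits.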
Potency is read from the fitted curve at half-maximal effect.

Row | Structure (SMILES) | Potency
1 | CC(C)=CCOc1ccc(/C=C/C(=O)c2ccc(OCC=C(C)C)cc2OCC(=O)O)cc1 | inactive
2 | COc1cc([C@H]2Oc3cc([C@H]4Oc5cc(O)cc(O)c5C(=O)[C@@H]4O)ccc3O[C@@H]2CO)ccc1O | inactive
3 | O=C(Nc1ncc([N+](=O)[O-])s1)c1cccs1 | inactive
4 | COc1ccc(C(=O)c2ccccc2)c(O)c1 | 35.5 µM (active)
5 | CC(C)NCC(O)c1ccc2ccccc2c1 (stereo not drawn) | inactive
6 | NC(=S)N/N=C/c1cccnc1 | inactive
7 | O=C(NCCc1c[nH]c2ccccc12)c1cccnc1 | inactive
8 | NCc1ccccc1Sc1ccccc1CO | inactive
9 | CCCCCCCCCCCCCCCC(=O)O | inactive
10 | CNCCCCOc1ccccc1Cc1ccccc1 | 6.31 µM (active)
11 | CC[C@H](c1ccc(O)cc1)[C@@H](CC)c1ccc(O)cc1 | inactive
12 | CCCCCCCCOc1ccc(C(=O)c2ccccc2)c(O)c1 | inactive
13 | CN(CCCN1c2ccccc2CCc2ccccc21)CC(=O)c1ccc(Cl)cc1 | 5.01 µM (active)
14 | C=C[C@@]1(C)CC(=O)[C@]2(O)[C@@]3(C)[C@@H](O)CCC(C)(C)[C@@H]3[C@H](O)[C@H](OC(C)=O)[C@@]2(C)O1 | inactive
15 | COc1ccccc1N1CCN(CCCCNC(=O)c2ccc(-c3ccc(C(C)=O)cc3)cc2)CC1 | 1.26 µM (active)
16 | CCN(CC)CCOc1ccccc1C(=O)CCc1ccccc1 | 1.12 µM (active)
17 | O=[N+]([O-])c1cccc(S(=O)(=O)NCCNS(=O)(=O)c2cccc([N+](=O)[O-])c2)c1 | inactive
18 | C#C[C@]1(OC(C)=O)CC[C@H]2[C@@H]3CCC4=C/C(=N/O)CC[C@@H]4[C@H]3CC[C@@]21CC | inactive

Row | Structure (SMILES) | Potency
19 | CN=C(N)NCCC[C@H](N)C(=O)O | inactive
20 | CN(Cc1ccc(C(C)(C)C)cc1)Cc1cccc2ccccc12 | 7.94 µM (active)
21 | NCCNC(=O)c1ccc(Cl)cn1 | inactive
22 | CCc1oc2ccccc2c1C(=O)c1cc(I)c(O)c(I)c1 | inactive
23 | O=C(CCN1CCN2CCCC2C1)N1c2ccccc2Sc2ccc(Cl)cc21 (stereo not drawn) | 15.8 µM (active)
24 | Oc1c(Cl)cc(Cl)c(Cl)c1Cc1c(O)c(Cl)cc(Cl)c1Cl | inactive
25 | CCOc1cc(OCC)c(C(=O)CCC(=O)O)cc1OCC | inactive
26 | CO[C@]12C[C@@H](COC(=O)c3cncc(Br)c3)CN(C)[C@@H]1Cc1cn(C)c3cccc2c13 | 0.398 µM (active)
27 | C#C[C@]1(O)CC[C@H]2[C@@H]3CCC4=Cc5oncc5C[C@]4(C)[C@H]3CC[C@@]21C | inactive
28 | C=CCN1CCc2nc(N)sc2CC1 | inactive
29 | CCc1oc2ccccc2c1C(=O)c1cc(Br)c(O)c(Br)c1 | inactive
30 | Cl/C(=C\n1cncn1)c1ccc(Cl)cc1Cl | inactive
31 | N/C(=N\N=C\c1ccc(Cl)cc1)N/N=C/c1ccc(Cl)cc1 | 3.55 µM (active)
32 | Cc1ccc2c(Br)cc(Br)c(O)c2n1 | inactive
33 | O=C(O)C1(C(=O)O)CCC1.[NH2-].[NH2-].[Pt+2] | inactive
34 | NCCNc1cccc2ccccc12 | inactive
35 | O=C(CN1CCN(Cc2ccc3c(c2)OCO3)CC1)N1c2ccccc2Sc2ccccc21 | 2.51 µM (active)
36 | CCCCCCCCCCCCCC[N+](C)(C)Cc1ccccc1 | 7.94 µM (active)

What follows are compounds tested against Luciferin 4-monooxygenase (Photinus pyralis) (UniProt P08659) (assay: Biochemical firefly luciferase enzyme assay for NPC (AID 624030; also: nearly all actives have a fitted effect of over 70% in size)). Conditions: purified P. pyralis luciferase, luminescence, 5 min; series mostly up to 58.6 µM.
Luciferin 4-monooxygenase (Photinus pyralis), sequence (P08659 whole entry, looked up): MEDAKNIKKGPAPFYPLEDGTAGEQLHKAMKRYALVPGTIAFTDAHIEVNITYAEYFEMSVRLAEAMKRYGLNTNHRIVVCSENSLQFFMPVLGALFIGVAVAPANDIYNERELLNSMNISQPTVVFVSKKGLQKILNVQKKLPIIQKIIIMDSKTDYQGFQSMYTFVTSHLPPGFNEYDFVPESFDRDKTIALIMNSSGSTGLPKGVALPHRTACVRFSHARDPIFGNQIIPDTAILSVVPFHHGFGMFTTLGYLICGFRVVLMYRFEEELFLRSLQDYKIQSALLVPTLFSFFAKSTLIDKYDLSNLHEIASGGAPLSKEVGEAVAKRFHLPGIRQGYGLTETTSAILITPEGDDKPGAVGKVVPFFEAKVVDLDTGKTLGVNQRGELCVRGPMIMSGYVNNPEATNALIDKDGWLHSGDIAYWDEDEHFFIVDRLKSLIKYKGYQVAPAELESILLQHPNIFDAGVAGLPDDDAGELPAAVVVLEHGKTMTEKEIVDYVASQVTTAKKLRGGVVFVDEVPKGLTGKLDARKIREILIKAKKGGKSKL
How it was run: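 Counter-screen for direct inhibition of the luciferase enzyme by approved-drug library compounds, run at 10 nM enzyme in 50 mM Tris acetate (final). Luminescence was read within 5 min of enzyme-buffer addition and normalized to PTC124 versus DMSO (0%).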

Row | Structure (SMILES) | Potency
37 | COc1cc([C@H]2Oc3cc([C@H]4Oc5cc(O)cc(O)c5C(=O)[C@@H]4O)ccc3O[C@@H]2CO)ccc1O | inactive
38 | O=C(Nc1ncc([N+](=O)[O-])s1)c1cccs1 | 3.61 µM (active)
39 | CC(C)NCC(O)c1ccc2ccccc2c1 (stereo not drawn) | inactive
40 | NC(=S)N/N=C/c1cccnc1 | inactive
41 | NCc1ccccc1Sc1ccccc1CO | inactive
42 | CCCCCCCCCCCCCCCC(=O)O | inactive
43 | CNCCCCOc1ccccc1Cc1ccccc1 | inactive
44 | CC[C@H](c1ccc(O)cc1)[C@@H](CC)c1ccc(O)cc1 | inactive
45 | CCCCCCCCOc1ccc(C(=O)c2ccccc2)c(O)c1 | inactive
46 | CN(CCCN1c2ccccc2CCc2ccccc21)CC(=O)c1ccc(Cl)cc1 | inactive
47 | C=C[C@@]1(C)CC(=O)[C@]2(O)[C@@]3(C)[C@@H](O)CCC(C)(C)[C@@H]3[C@H](O)[C@H](OC(C)=O)[C@@]2(C)O1 | inactive
48 | COc1ccccc1N1CCN(CCCCNC(=O)c2ccc(-c3ccc(C(C)=O)cc3)cc2)CC1 | inactive
49 | CCN(CC)CCOc1ccccc1C(=O)CCc1ccccc1 | inactive
50 | O=[N+]([O-])c1cccc(S(=O)(=O)NCCNS(=O)(=O)c2cccc([N+](=O)[O-])c2)c1 | inactive
51 | C#C[C@]1(OC(C)=O)CC[C@H]2[C@@H]3CCC4=C/C(=N/O)CC[C@@H]4[C@H]3CC[C@@]21CC | inactive
52 | CN=C(N)NCCC[C@H](N)C(=O)O | inactive
53 | CN(Cc1ccc(C(C)(C)C)cc1)Cc1cccc2ccccc12 | inactive
54 | NCCNC(=O)c1ccc(Cl)cn1 | inactive
55 | O=C(CCN1CCN2CCCC2C1)N1c2ccccc2Sc2ccc(Cl)cc21 (stereo not drawn) | inactive
56 | CO[C@]12C[C@@H](COC(=O)c3cncc(Br)c3)CN(C)[C@@H]1Cc1cn(C)c3cccc2c13 | inactive
57 | C#C[C@]1(O)CC[C@H]2[C@@H]3CCC4=Cc5oncc5C[C@]4(C)[C@H]3CC[C@@]21C | inactive
58 | C=CCN1CCc2nc(N)sc2CC1 | inactive
59 | Cl/C(=C\n1cncn1)c1ccc(Cl)cc1Cl | inactive
60 | Cc1ccc2c(Br)cc(Br)c(O)c2n1 | inactive
61 | NCCNc1cccc2ccccc12 | inactive
62 | O=C(CN1CCN(Cc2ccc3c(c2)OCO3)CC1)N1c2ccccc2Sc2ccccc21 | inactive
63 | CCCCCCCCCCCCCC[N+](C)(C)Cc1ccccc1 | inactive
